Measurements from PubChem BioAssay AID463173 (ICCB-Longwood Screening Facility, Harvard Medical School, 2010).
The whole screen tested about 52,000 compounds, of which about 1,700 (3.3%) were called active. What follows is part of a selection rich in actives, with near analogues and random picks from the rest. Values without a mark were called inactive. No stated cut-off is given here; in the data, active means survival mostly below about 52% (no sharp cut-off); inactive means mostly above about 56%.

These molecules were tested on Wild type (assay: S. aureus survival, RN4220 and DeltatarO strains – OD600, teichoic acid synthesis inhibitors, primary screen (AID 463173)). Conditions: S. aureus RN4220 wild type/DeltatarO growth, OD600, 18 h, hits give low values, screened at 18.75 µg/mL (by protocol).
`CC(C)(C)NC(=O)C1CC(=O)OC1(C)C` (stereo not given) was tested, and the survival was 107%.
With `CC(C)Sc1nc2sc3c(c2c(=O)n1Cc1ccccc1)CCCC3` the survival was 5% (active).
`Cc1cccc(-c2noc(CN(C(C)C)S(=O)(=O)c3ccc(Br)cc3)n2)c1` was tested, and the survival was 72%.
Work on `CCC1CCCCN1C(=O)Cn1c(=O)cc(C(F)(F)F)c2c(C)nn(C)c21` (stereo not given) yielded a survival of 68%.
Molecule `CSc1oc(-c2ccc(F)cc2)nc1S(=O)(=O)c1ccc(Br)cc1` has a survival of 54%.
With `O=C(Cc1ccc(Cl)cc1)NCCc1csc2nc(-c3ccccc3F)nn12` the survival was 69%.
`CCCC(=O)Nc1ccc(Cl)c(NC(=O)c2cccnc2Cl)c1` gave a survival of 114%.
Molecule `CCCN1C(=O)C(NC(=O)c2ccccc2OC)(C(F)(F)F)C(C(=O)OC)=C1C` (stereo not given) has a survival of 78%.
`COc1cc(NC(=O)Cn2nc(C(F)(F)F)c3c2CCCC3)c(OC)cc1Cl` was tested, and the survival was 87%.
For `CCC(=O)Nc1nnc(SCCOC)s1`, the survival was 120%.
In the case of `Cc1cccc(N2CC(c3nc4ccccc4n3CCC3CCCCC3)CC2=O)c1` (stereo not given), the survival is reported as 44%.
Work on `COc1ccc(C2CC(=O)c3cc(-c4nc(-c5cccc([N+](=O)[O-])c5)cs4)c(=O)n(-c4cc(C)cc(C)c4)c3C2)cc1` (stereo not given) yielded a survival of 80%.
Work on `CC(C)n1c(N2CCN(Cc3ccc(Cl)cc3)CC2)nc2ccccc21` yielded a survival of 128%.
`Cc1ccc(CNC(=O)c2cc3ccc4cccnc4c3[nH]2)cc1` was tested, and the survival was 0% (active).
Molecule `CCN(Cc1ccccc1)S(=O)(=O)c1ccc(F)c(C(=O)Nc2cc(C)ccc2OC)c1` has a survival of 120%.
In the case of `CCCCS(=O)(=O)c1oc(-c2ccc(F)cc2)nc1S(=O)(=O)c1ccc(C)cc1`, the survival is reported as 33%.
With `Cc1cc(N2CCN(c3cccc(C(F)(F)F)c3)CC2)n2nc(-c3ccccc3)nc2n1` the survival was 87%.
`O=C(CN(c1ccc(Cl)c(C(F)(F)F)c1)S(=O)(=O)c1ccccc1)Nc1cccnc1` was tested, and the survival was 64%.
Work on `CCCNC(=O)c1ccc2nc(CCc3ccccc3)oc2c1` yielded a survival of 73%.
`COc1ccc(CNC(=O)Cc2c(C(=O)O)c(C)cn2C)cc1` showed a survival of 83%.
For `COc1ccc2[nH]c(=O)c(CN(C(=O)c3cccc(Cl)c3)c3ccccc3OC)cc2c1`, the survival was 81%.
Molecule `COc1ccc(CCNC(=O)C2COc3ccccc3C2)cc1OC` (stereo not given) has a survival of 59%.
In the case of `CCOc1cc(CNc2ccc(O)cc2)cc(Br)c1OCc1ccccc1`, the survival is reported as -5% (active).
Work on `COc1ccc(S(=O)(=O)NCC(c2ccc(N(C)C)cc2)N2CCc3ccccc32)cc1` (stereo not given) yielded a survival of 73%.
`CC(=O)N1c2c(cc(Br)cc2S(=O)(=O)NCc2ccccc2Cl)CC1C` (stereo not given) showed a survival of 73%.
`CC(C)CCNC(=O)CCCN1C(=O)c2ccccc2Sc2ncccc21` was tested, and the survival was 85%.
`CCOc1ccc(NC(=O)CSc2nnc3scc(-c4ccccc4)n23)cc1` showed a survival of 48%.
For `COc1cc(OC)cc(C(=O)Nc2cccc(-c3cn4ccsc4n3)c2)c1`, the survival was 1% (active).
Work on `Cc1cc(C)cc(C(=O)N(Cc2nc(-c3ccc(Cl)cc3)no2)C(C)C)c1` yielded a survival of 17%.
Molecule `Cc1nc(C)c(CC(=O)O)c(=O)[nH]1` has a survival of 112%.
In the case of `CC(C)(C)c1ccc(OCc2nc3ccccc3n2CCOc2ccccc2)cc1`, the survival is reported as 7% (active).
Work on `Cc1ccc(N2CC(NC(=O)c3ccc(S(=O)(=O)N4CCOCC4)cc3)CC2=O)cc1` (stereo not given) yielded a survival of 47%.
In the case of `Cc1ccc(C)c(N(C)C(=O)c2cc3c(s2)-c2ccccc2OC3)c1`, the survival is reported as -2% (active).
Molecule `COc1cc(C2NC(=O)c3c(sc4c3CCN(C)C4)N2)ccc1OC(=O)c1ccccc1` (stereo not given) has a survival of 80%.
In the case of `CCCCSc1nc(-c2cccc(OC)c2)nc2c1Cc1c(CO)cnc(C)c1O2`, the survival is reported as 86%.
`CN(C)c1ccc(CNC(=O)C2COc3ccccc3C2)cc1` (stereo not given) was tested, and the survival was 0% (active).
Molecule `CCN1CCN(CC2CCCCC2)CC1` has a survival of 102%.
`CCCOc1ccccc1C1C(C(=O)Nc2ccccc2)=C(C)Nc2nnnn21` (stereo not given) gave a survival of 134%.
Molecule `O=C(NCC(c1ccco1)S(=O)(=O)c1cccs1)c1ccc(C(F)(F)F)cc1` (stereo not given) has a survival of 83%.
`COc1ccc(C(=O)N2CCC(c3ccncc3)CC2)cc1OC` was tested, and the survival was -6% (active).
`COc1ccc(CCNC(=O)c2cc3c(s2)-c2c(C)cccc2OC3)c(OC)c1` gave a survival of 103%.
For `COc1ccc(NC(=O)C2CCN(C(=O)c3sc4nc[nH]c(=O)c4c3C)CC2)c(OC)c1`, the survival was 81%.
Work on `Cc1cc2ccccc2n1-c1ccc(C(=O)N2CCC(C(=O)NCc3ccc(Cl)cc3)CC2)s1` yielded a survival of 63%.
With `CCOC(=O)c1cc(S(=O)(=O)N2CCN(c3cccc(C)c3C)CC2)[nH]n1` the survival was 72%.
`CCCCN1C(C(=O)c2ccccc2)=C(OC(C)=O)c2ccccc2S1(=O)=O` was tested, and the survival was -2% (active).
For `CCC(C)NC(=O)CSc1nc(-c2ccc(F)cc2)cc(C(F)(F)F)n1` (stereo not given), the survival was 81%.
In the case of `Cc1ccc(C2Nc3ccccc3-n3c(-c4ccccc4)c4c(=O)n(C)c(=O)n(C)c4c32)cc1` (stereo not given), the survival is reported as -8% (active).
`Cc1cn(C)c(CC(=O)NCc2ccc(Cl)cc2)c1C(=O)O` showed a survival of 66%.
`COc1ccc(C(=O)N2CCN(C(=O)COc3ccccc3)CC2)cc1OC` showed a survival of 79%.
`Cc1cccc(OC(C)C(=O)N2CCC(c3nc4ccccc4o3)CC2)c1C` (stereo not given) gave a survival of 74%.
`CC(C)c1ccc2oc(-c3ccc(NC(=O)c4cccc(Br)c4)cc3)nc2c1` showed a survival of 70%.
In the case of `CSc1ccc(CNC(=O)Cn2nc(N3CCN(c4ccccc4)CC3)ccc2=O)cc1`, the survival is reported as 64%.
For `COc1ccccc1NC(=O)Cn1nc2c3cc(F)ccc3n(Cc3cccc(C)c3)cc-2c1=O`, the survival was -4% (active).
Molecule `Cc1ccc2c(c1)C(c1ccccc1)N(C(=O)c1ccc(S(=O)(=O)N3CCCCC3)cc1)CC(=O)N2` (stereo not given) has a survival of 86%.
With `CCOc1ccc(CN2CCN(Cc3ccc4c(c3)c3ccccc3n4CC)CC2)cc1` the survival was -1% (active).
For `Cc1cc(C)cc(N2C(=O)N(CC(=O)c3ccc(Br)cc3)c3ccccc3S2(=O)=O)c1`, the survival was 84%.
Work on `Cc1ccc(N2CCN(S(=O)(=O)c3nnc(NC(=O)c4ccc(C(C)C)cc4)s3)CC2)cc1` yielded a survival of 82%.
`CC(=O)NC1Sc2ccccc2N=C1c1ccccc1` (stereo not given) was tested, and the survival was 112%.
In the case of `CCOc1ccc(NC(=O)c2sc(-n3nc(C)c(CCC(C)C)c3C)nc2C)cc1`, the survival is reported as 123%.
Work on `COc1ccc(Nc2ncnc3scc(-c4ccc(F)cc4)c23)cc1` yielded a survival of 79%.
Work on `Cn1cc(-c2cc3n(n2)CCC(=O)N3CCCC(=O)Nc2ccccc2F)c2ccccc21` yielded a survival of 159%.
Work on `Cc1ccc2nc(N(CCCN(C)C)C(=O)c3ccc(Br)s3)sc2c1` yielded a survival of 90%.
`CCOc1ccc(OCC)c(S(=O)(=O)N2CCC(C)CC2)c1` gave a survival of 102%.
With `COC(=O)c1sc(-c2ccccc2)cc1NC(=O)Nc1ccc(F)cc1` the survival was 13% (active).
`O=C(Nc1cccc(C(F)(F)F)c1)c1cc(-c2ccc(Cl)s2)nc2ccccc12` was tested, and the survival was 100%.
With `CC(C)(C)OC(=O)N1CCC(c2nnc(SCc3ccccc3F)o2)CC1` the survival was 73%.
`Cc1c(C(=O)N2CCC(C)CC2)c(S(=O)(=O)Nc2cccc(C(F)(F)F)c2)c(C)n1C` showed a survival of 78%.
Molecule `C=CCc1cccc2cc(-c3nc4ccc(C(=O)O)cc4[nH]3)c(=O)oc12` has a survival of 83%.
`CCOc1ccccc1N(CC)C(=O)Nc1cn(C)c(=O)c2ccccc12` was tested, and the survival was 78%.
With `CCCOc1ccc(NC(=O)CC2C(=O)N(c3ccc(F)cc3)C(=O)N2CC(C)C)cc1` (stereo not given) the survival was 75%.
`CCOc1ccc(NC(=O)c2ccc(-c3cccc(Cl)c3C)o2)cc1` was tested, and the survival was 66%.
In the case of `CCc1ccc(-n2c(SCc3ccccc3F)nc3[nH]ncc3c2=O)cc1`, the survival is reported as 93%.
Work on `CN(Cc1ccccc1)S(=O)(=O)c1ccc(F)c(C(=O)Nc2cc(Cl)cc(Cl)c2)c1` yielded a survival of 76%.
`C1CCC2(C1)OCC1(CO2)COC2(CCCC2)OC1` was tested, and the survival was 111%.
In the case of `Cc1ccc2nc(-c3ccc(F)cc3)c(NC(C)(C)CC(C)(C)C)n2c1`, the survival is reported as 14% (active).
In the case of `CCOC(=O)c1c(C)[nH]c(C)c1S(=O)(=O)N(C)CC(=O)Nc1cc(Cl)ccc1OC`, the survival is reported as 128%.
`CCCCN(CCCC)CC(O)Cn1cc(/C=C/C(=O)c2ccccc2)c2ccccc21` (stereo not given) was tested, and the survival was 18% (active).
Molecule `CCN(Cc1ccccc1)S(=O)(=O)c1ccc(F)c(C(=O)Nc2ccc(C(C)C)cc2)c1` has a survival of 95%.
`CCc1cccc(NC(=O)c2nc(-c3ccncc3)no2)c1` gave a survival of 101%.
For `Cc1ccn2c(Nc3ccc(C(C)C)cc3)c(-c3cccs3)nc2c1`, the survival was 53%.
For `COc1ccc(-c2noc(-c3cccc(OC)c3OC)n2)cc1`, the survival was -3% (active).
`COC(=O)c1sc2nc(C)cc(C)c2c1N` showed a survival of 103%.
`CC1CN(C(=O)C(C)Sc2nc(-c3ccccc3)cc(C(F)(F)F)n2)CC(C)O1` (stereo not given) showed a survival of 101%.
With `COc1ccccc1OCCn1c(NC(=O)c2ccccc2Cl)nc2ccccc21` the survival was -10% (active).
In the case of `COc1ccc(OC)c(CNC(=O)c2c(C)oc3ncn(C)c(=O)c23)c1`, the survival is reported as 70%.
With `O=C(NCCCN1CCCCC1)c1cc(Sc2ccc(Cl)cc2)nc2ccccc12` the survival was -1% (active).
`CCN(C(=O)CCc1nc(-c2ccc(C)cc2)no1)c1cccc(C(F)(F)F)c1` was tested, and the survival was 0% (active).
`CC(C)(C)OC(=O)N1CCC(c2c(C(=O)NCc3ccccc3)cnn2-c2ccc(F)cc2)CC1` showed a survival of 133%.
With `CC(=O)c1ccc(NC(=O)CC2Nc3cccc4cccc(c34)NC2=O)cc1` (stereo not given) the survival was 96%.
Work on `CCOc1ccc(C(=O)Nc2ccc(-c3cc4ccccc4oc3=O)cc2)cc1Br` yielded a survival of 75%.
